Bioassay records deposited in PubChem by National Center for Advancing Translational Sciences (NCATS).
In the library only some 3% were active in any assay of this set; here they are far more common.
TRb SRC2 PPI: qHTS for Inhibitors of the Interaction of Thyroid Hormone Receptor and Steroid Receptor Coregulator 2. Potency, µM (doses to about 106 µM), without a hit: top-dose activity change, negative = inhibition, most hits filed as inhibitors. actives 0.065% (n = 280,000). TRbeta-SRC2 peptide binding, fluorescence polarization; receptor liganded with 1 µM T3. Thyroid hormone receptor beta (Homo sapiens), P10828. AID 1469, 2008;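 note: plate controls were bound peptide for no effect and peptide without receptor for full effect; nearly all actives have a fitted effect of over 50% in size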
Target sequence (P10828 whole entry, looked up): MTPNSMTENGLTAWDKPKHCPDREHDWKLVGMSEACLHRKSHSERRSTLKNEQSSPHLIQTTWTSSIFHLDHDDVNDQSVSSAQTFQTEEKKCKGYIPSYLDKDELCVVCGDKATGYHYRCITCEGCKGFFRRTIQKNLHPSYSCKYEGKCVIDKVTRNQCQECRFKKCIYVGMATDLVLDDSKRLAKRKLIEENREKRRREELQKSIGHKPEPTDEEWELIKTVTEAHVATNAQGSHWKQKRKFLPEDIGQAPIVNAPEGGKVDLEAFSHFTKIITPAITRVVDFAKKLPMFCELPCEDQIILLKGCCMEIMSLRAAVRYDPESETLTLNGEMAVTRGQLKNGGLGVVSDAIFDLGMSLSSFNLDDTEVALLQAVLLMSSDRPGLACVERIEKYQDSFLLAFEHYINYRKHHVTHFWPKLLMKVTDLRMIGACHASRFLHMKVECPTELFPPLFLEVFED
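Quantitative HTS by FP: 0.6 uM TRb LBD, 20 nM labeled SRC2 20-mer, 1 uM T3, 5% DMSO; 5 hr ambient incubation; % activity per concentration and potencies from concentration series.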
TexasRed fluor: Total Fluorescence Counterscreen for Inhibitors of the Interaction of Thyroid Hormone Receptor and Steroid Receptor Coregulator 2 | TRb/SRC2 Texas Red total fluorescence interference | Potency, µM (titrated, usually from 106 µM), without a hit: at the highest dose fluorescence change, negative = quenching | actives 0.29% (n = 280,000) | AID 1479, 2009; active = well fitted curve in either direction with a large enough effect; inconclusive = small, poorly fitted or top-dose-only effect
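Human TRb ligand-binding domain at 0.6 uM with 20 nM Texas Red SRC2 peptide in Tris buffer containing 1 uM T3 and 5% DMSO, incubated with compound 5 h at ambient temperature. Total fluorescence (555/632 nm) calculated as parallel + 2 × perpendicular.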
Tau ThT inhib: qHTS for Inhibitors of Tau Fibril Formation, Thioflavin T Binding. actives 2.1% (n = 270,000). Potency, µM (top dose mostly 57.4 µM), for the others: top-dose activity, negative = inhibition, hits mostly inhibitors. recombinant tau K18 P301L, heparin-induced fibrillization, ThT fluorescence. AID 1460, 2008; note: nearly all actives have a fitted effect of over 55% in size
Target sequence (P10636 561-689 P618L limits assumed): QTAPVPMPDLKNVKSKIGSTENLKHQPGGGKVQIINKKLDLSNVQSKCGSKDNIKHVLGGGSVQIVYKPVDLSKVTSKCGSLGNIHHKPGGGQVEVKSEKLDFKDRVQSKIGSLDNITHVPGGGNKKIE
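Aggregation was driven by heparin (20 uM final) acting on recombinant tau […] bearing P301L in 100 mM sodium acetate pH 7; fibrils were detected with Thioflavin T.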
Tau FP inhib: qHTS for Inhibitors of Tau Fibril Formation, Fluorescence Polarization; Potency, µM (doses to about 57.7 µM), for inactives: top-dose activity, negative = inhibition, usual class: inhibitors; Microtubule-associated protein tau (Homo sapiens), P10636; actives 0.39% (n = 280,000); K18 P301L tau heparin fibrillization, Alexa594 FP, 6 h; note: nearly all actives have a fitted effect of over 55% in size
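Steps: dispense K18 P301L tau (15 uM plus 0.24 uM Alexa 594 tracer, final) in pH 7 sodium acetate; add compound; add heparin (20 uM final); incubate 6 hr, 37 C; add ThT (30 uM final); after 1 hr ambient, read FP.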
Tau fluor cs: Counterscreen qHTS for Inhibitors of Tau Fibril Formation, Fluorescence Polarization; tau K18 P301L (four-repeat tau fragment) Alexa594 fluorescence, heparin fibrillization; Potency, µM (doses to about 57.7 µM), for the others: top-dose activity change, negative = decrease; actives 0.93% (n = 280,000); AID 1463, 2008; note: nearly all actives have a fitted effect of over 55% in size
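Human K18 P301L tau (15 uM unlabeled plus 0.24 uM Alexa 594-labeled, final) in 100 mM sodium acetate pH 7 was mixed with compound and 20 uM heparin and incubated 6 hr at 37 C.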
The depositor's hits bear a star; [ ] = dose if it differs, or a comment. Unless noted, calls come from the whole dose curve; as a rule, active = well fitted curve in the direction sought with a large enough effect; inconclusive = small, poorly fitted or top-dose-only effect, or another doubt; inactive = no such curve, though single readings can be large; an effect the other way counts as inactive or inconclusive. Unless noted, % is set by controls: 0 for no effect and ±100 for the full control effect; potency is the fitted concentration of half-maximal effect.

How did COc1cccc(-c2nc(S(=O)(=O)c3ccccc3)c(N3CCCCC3)o2)c1 do in these assays?
TRb SRC2 PPI: 11%; TexasRed fluor: -2%; Tau ThT inhib: -4%; Tau FP inhib: 1%; Tau fluor cs: -25%

Results for O=C(Nc1ccc(N2CCCCC2)cc1)c1ccccc1 ?
TRb SRC2 PPI: 9%; TexasRed fluor: 0%; Tau ThT inhib: inconclusive; Tau FP inhib: 13%; Tau fluor cs: -20%

How did Cc1nn(-c2ccccc2)c(Cl)c1/C=N/Nc1ccc(Cl)c(C(=O)O)c1 do in these assays?
TRb SRC2 PPI: -1%; TexasRed fluor: -3%; Tau ThT inhib: inconclusive; Tau FP inhib: 8%; Tau fluor cs: -24%

How did COc1cccc(CNc2ccc3c(c2)ncn3C)c1OC do in these assays?
TRb SRC2 PPI: -5%; TexasRed fluor: 0.0089µM*[quencher]; Tau ThT inhib: inconclusive; Tau FP inhib: 2%; Tau fluor cs: -28%

How did Cc1ccc(-n2nnnc2-c2ccccc2)cc1 do in these assays?
TRb SRC2 PPI: -4%; TexasRed fluor: 0%; Tau ThT inhib: -3%; Tau FP inhib: 4%; Tau fluor cs: -6%

How did COc1ccc(Nc2ccc3c(c2)=NC2(CCCCC2)[N+]=3[O-])cc1 do in these assays?
TRb SRC2 PPI: inconclusive; TexasRed fluor: -6%; Tau ThT inhib: 4.5µM*; Tau FP inhib: inconclusive; Tau fluor cs: inconclusive

How did COc1ccc2c(c1)C(=O)[C@H](OC(=O)NCCc1ccc(OC)c(OC)c1)[C@@H](c1ccc(OC)c(Br)c1)O2 do in these assays?
TRb SRC2 PPI: -2%; TexasRed fluor: -2%; Tau ThT inhib: -18%; Tau FP inhib: -4%; Tau fluor cs: -19%

How did Cc1ccc(N=Cc2nc(/C=C/c3cccc([N+](=O)[O-])c3)oc2O)cc1 do in these assays?
TRb SRC2 PPI: -3%; TexasRed fluor: 0%; Tau ThT inhib: 1.4µM*; Tau FP inhib: 12%; Tau fluor cs: -16%

How did O=C(COC(=O)c1cn(-c2ccccc2)nc1-c1ccccc1)Nc1ncc(Cl)cc1Cl do in these assays?
TRb SRC2 PPI: -7%; TexasRed fluor: -3%; Tau ThT inhib: -4%; Tau FP inhib: -8%; Tau fluor cs: inconclusive

What do the screens show for `COc1ccc(-n2c(=O)c3c4c(sc3n(CC(=O)N3CCCCC3C)c2=O)CCC4)c(OC)c1` (stereo unspecified)?
TRb SRC2 PPI: 3%; TexasRed fluor: 7%; Tau ThT inhib: -4%; Tau FP inhib: -1%; Tau fluor cs: -10%

Results for COC(=O)C(C)Oc1ccc(Oc2ncc(C(F)(F)F)cc2Cl)cc1 (stereo unspecified) ?
TRb SRC2 PPI: 2%[201 µM]; TexasRed fluor: 0%[201 µM]

What do the screens show for `CCOCCOC(=O)c1ccc(NC(=O)/C=C/c2ccc(OC)c(OC)c2)cc1`?
TRb SRC2 PPI: -17%[53 µM]; TexasRed fluor: 0.89µM*[quencher]; Tau ThT inhib: 13%; Tau FP inhib: inconclusive; Tau fluor cs: -22%

What do the screens show for `CCCCCCc1ccc(N)cc1`?
TRb SRC2 PPI: -8%[201 µM]; TexasRed fluor: 1%[201 µM]

What do the screens show for `CCc1ccc(OCC(=O)NC2CC(C)(C)NC(C)(C)C2)cc1`?
TRb SRC2 PPI: -1%; TexasRed fluor: 1%; Tau ThT inhib: 13µM*; Tau FP inhib: -5%; Tau fluor cs: -10%

What do the screens show for `COc1cccc(NC(=O)Nc2nnc(N3C(C)CCCC3C)s2)c1` (stereo unspecified)?
TRb SRC2 PPI: 2%; TexasRed fluor: -2%; Tau ThT inhib: inconclusive; Tau FP inhib: inconclusive; Tau fluor cs: 10µM*[quencher]

How did CCOC(=O)c1c(C)c(C)n(Cc2cccc(OC)c2OC)c1C do in these assays?
TRb SRC2 PPI: 0%; TexasRed fluor: -1%; Tau ThT inhib: 25µM*; Tau FP inhib: inconclusive; Tau fluor cs: -27%

How did Cc1nc(-c2ccccc2)sc1C(=O)NN do in these assays?
TRb SRC2 PPI: -3%; TexasRed fluor: -4%; Tau ThT inhib: -11%; Tau FP inhib: inconclusive; Tau fluor cs: -9%

How did O=C1c2ccccc2-c2nnc(-c3ccc(O)cc3)cc21 do in these assays?
TRb SRC2 PPI: 9%; TexasRed fluor: -14%; Tau ThT inhib: 5µM*; Tau FP inhib: 15%; Tau fluor cs: inconclusive

What do the screens show for `COc1ccc(/C=C/C(=O)c2ccccc2O)cc1`?
TRb SRC2 PPI: 4%[11.2 µM]; TexasRed fluor: -1%[11.2 µM]; Tau ThT inhib: inconclusive; Tau FP inhib: 8%[11.6 µM]; Tau fluor cs: -13%[11.6 µM]

How did C/C(=N\Nc1ccc([N+](=O)[O-])cc1)c1ccc(C#N)cc1 do in these assays?
TRb SRC2 PPI: inconclusive; TexasRed fluor: inconclusive; Tau ThT inhib: inconclusive; Tau FP inhib: -1%; Tau fluor cs: inconclusive

Results for Cc1cccc(NC(=O)c2c(Br)sc3c2CCCC3)c1 ?
TRb SRC2 PPI: -1%; TexasRed fluor: inconclusive; Tau ThT inhib: -7%; Tau FP inhib: inconclusive; Tau fluor cs: -9%

Results for O=C(NCCc1c[nH]c2ccccc12)C1CCC(Cn2c(=S)[nH]c3ccccc3c2=O)CC1 (stereo unspecified) ?
TRb SRC2 PPI: 1%; TexasRed fluor: -3%; Tau ThT inhib: inconclusive; Tau FP inhib: 0%; Tau fluor cs: 4µM*[quencher]

Results for COc1cccc(NC(=O)c2ccc(CNS(=O)(=O)c3ccc4c(c3)C(C)(C)C(=O)N4C)cc2)c1 ?
TRb SRC2 PPI: 2%; TexasRed fluor: -1%; Tau ThT inhib: -1%; Tau FP inhib: -8%; Tau fluor cs: inconclusive

How did C/C(=C\C=C(C#N)C#N)c1cc(C#N)c(N)o1 do in these assays?
TRb SRC2 PPI: inconclusive; TexasRed fluor: 26%; Tau ThT inhib: 13µM*; Tau FP inhib: -10%; Tau fluor cs: -15%

What do the screens show for `O=[N+]([O-])c1cc(Cl)c2cccnc2c1O`?
TRb SRC2 PPI: 7%; TexasRed fluor: -4%; Tau ThT inhib: 10µM*; Tau FP inhib: -3%; Tau fluor cs: -9%

What do the screens show for `Cc1ccc(N(C)S(=O)(=O)c2ccc3[nH]cc(C(=O)O)c(=O)c3c2)cc1C`?
TRb SRC2 PPI: -14%; TexasRed fluor: -2%; Tau ThT inhib: 1%; Tau FP inhib: 3%; Tau fluor cs: -8%

Results for Cc1cccc(OCCn2c(-c3ccc(Cl)cc3)nc3ccccc3c2=O)c1C ?
TRb SRC2 PPI: 3%; TexasRed fluor: -1%; Tau ThT inhib: 0%; Tau FP inhib: -1%; Tau fluor cs: -1%
